Beta apoptosis: beta cell apoptosis inhibition | INS-1E cytokine-induced death, ATP luminescence, 48 h; percent of positive-control rescue, neutral wells zero | protection from apoptosis, % (no concentration beside the values) | hit rate 0.8% among 300,000 | AID 435005;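 active = Every replicate reaches about 75%, or at least half do and their mean reaches it too, limit read from the data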;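 also: higher means more ATP so stronger rescue from cytokine killing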
Jurkat NFkB inh: lowers PMA/ionomycin-induced NF-kB signal in Jurkat cells | inhibition, % at 4 µM | PMA/ionomycin-induced NF-kB luciferase reporter, luminescence | hit rate 0.53% among 330,000; in the data active = inhibition above about 50%
697 NFkB inh: lowers PMA/ionomycin-induced NF-kB signal in 697 B cells; 697 B-cell NF-kB luciferase reporter, 16 h; inhibition, % at 4 µM; hit rate 0.33% among 330,000; in the data active = inhibition above about 35%
Mdm2 MdmX PPI: human Mdm2/MdmX binding inhibition | O15151+Q00987 | SaOS-2 split-luciferase Mdm2/MdmX complementation, luminescence | inhibition, % at 8 µM | hit rate 3% among 330,000 | AID 485346;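 active = inhibition of at least 50% at 8 µM in the primary screen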
Target sequence (O15151 whole entry, looked up): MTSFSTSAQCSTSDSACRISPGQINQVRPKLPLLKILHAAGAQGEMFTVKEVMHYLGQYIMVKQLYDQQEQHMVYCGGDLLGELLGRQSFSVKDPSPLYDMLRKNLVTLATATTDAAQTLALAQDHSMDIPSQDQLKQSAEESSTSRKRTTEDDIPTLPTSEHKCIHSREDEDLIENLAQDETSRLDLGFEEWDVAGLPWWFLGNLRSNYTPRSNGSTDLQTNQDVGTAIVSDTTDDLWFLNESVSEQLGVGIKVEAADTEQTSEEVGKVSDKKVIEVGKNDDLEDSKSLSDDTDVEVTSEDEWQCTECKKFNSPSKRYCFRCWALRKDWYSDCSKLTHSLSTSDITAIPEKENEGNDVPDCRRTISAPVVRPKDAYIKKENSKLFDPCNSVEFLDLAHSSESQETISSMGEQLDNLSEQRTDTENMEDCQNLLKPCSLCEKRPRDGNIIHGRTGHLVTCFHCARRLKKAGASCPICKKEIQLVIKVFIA
Target sequence (Q00987 whole entry, looked up): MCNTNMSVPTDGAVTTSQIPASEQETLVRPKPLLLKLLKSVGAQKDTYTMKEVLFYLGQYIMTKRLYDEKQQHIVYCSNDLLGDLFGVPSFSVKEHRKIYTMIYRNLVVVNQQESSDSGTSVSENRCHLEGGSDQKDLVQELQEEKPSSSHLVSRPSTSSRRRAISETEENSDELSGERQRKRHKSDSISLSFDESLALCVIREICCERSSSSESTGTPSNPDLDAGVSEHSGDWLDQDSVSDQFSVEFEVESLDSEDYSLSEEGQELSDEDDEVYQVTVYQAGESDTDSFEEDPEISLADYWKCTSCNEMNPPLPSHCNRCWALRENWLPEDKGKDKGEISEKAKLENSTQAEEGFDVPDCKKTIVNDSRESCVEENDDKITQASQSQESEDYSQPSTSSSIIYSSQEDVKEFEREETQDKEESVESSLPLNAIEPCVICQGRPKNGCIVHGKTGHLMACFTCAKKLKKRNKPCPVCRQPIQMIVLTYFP
Gli-Sufu block: blocks Gli-Sufu signaling in a luciferase reporter; Sufu-KO-LIGHT fibroblasts, Gli luciferase reporter luminescence; inhibition, % at 5 µM; hit rate 0.74% among 340,000; AID 588413;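 active = inhibition above about 55%, limit read from the data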
Gli-Sufu confirm: confirmation of Gli-SUFU pathway antagonists. hit rate 40% among 2,500. Sufu-KO-LIGHT cells, Gli luciferase reporter, luminescence. inhibition, % at 5 µM. shares compounds with Gli-Sufu block. AID 602428;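 active = mean inhibition at 5 µM reaching about 45%, limit read from the data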
Gli cytotox: counter-screen for Gli-SUFU antagonists: cytotoxicity | shares compounds with Gli-Sufu block | Sufu-KO-LIGHT cells cytotoxicity, ATP luminescence | cytotoxicity, % at 5 µM | hit rate 32% among 2,500;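 active = mean cytotoxicity at 5 µM above about 25%, limit read from the data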;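 also: cells exposed to compound overnight for roughly 16 to 18 hours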
Wnt3a cs: counter-screen for Gli-SUFU antagonists: Wnt3a reporter inhibition. shares compounds with Gli-Sufu block. Wnt-LIGHT cells, Wnt3a-driven luciferase reporter, luminescence. inhibition, % at 6.25 µM. hit rate 20% among 2,500. AID 651995;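 active = mean inhibition above about 25%, limit read from the data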
Each line names hits and unclear results; the compound was inactive in the other large screens (follow-up assays come after a bar, where shown). Shown are actives, neighbours in structure and some others; about 4% of the full set was active somewhere.

COc1ccc(OC)c(NC(=O)CSc2nnc(-c3ccncc3)s2)c1	none (no result: Beta apoptosis)
COCCCN1C(=O)C(=O)/C(=C(/O)c2ccc(C)cc2)C1/C=C/c1ccccc1 (centres undefined)	none
CCC(=O)Nc1c(C(=O)Nc2ccc3c(c2)OCCO3)oc2ccccc12	none (no result: Beta apoptosis)
O=S(=O)(NCc1cn2ccccc2n1)c1cc(F)ccc1F	Gli-Sufu block 62 | Gli-Sufu confirm inactive | Gli cytotox inactive | Wnt3a cs inactive
NC(N)=N/N=C/c1ccccc1	none (no result: Beta apoptosis)
CCCCNCCCOc1cccc(Cl)c1Cl	Gli-Sufu block 62 (no result: Beta apoptosis) | Gli-Sufu confirm inactive | Gli cytotox inactive | Wnt3a cs inactive
COc1ccc(OC)c(-c2nc(C(=O)NCCCN3CCOCC3)cc3c2[nH]c2ccccc23)c1	none
O=C(Nc1cc(N2CCCCC2)ncn1)c1ccccc1	Gli-Sufu block 72 | Gli-Sufu confirm 77 | Gli cytotox inactive | Wnt3a cs inactive

Bioassay records deposited in PubChem by several laboratories.
